# Screening results as filed in PubChem BioAssay.
# Vaccinia Venus – qHTS for Stage-Specific Inhibitors of Vaccinia Orthopoxvirus: Venus Reporter Primary qHTS; Vaccinia virus Venus reporter expression, fluorescence; Potency, µM (series often up to 36.5 µM), actives largely listed as inhibitors; 0.46% of 330,000 active; AID 720580, 2013; calls by dose curve; tested in A549 cells; further: nearly all actives have a fitted effect of over 30% in size
# LASV entry inh – qHTS for Inhibitors of binding or entry into cells for Lassa Virus; 1.2% of 300,000 active; Lassa virus pseudotype entry inhibition, cell reporter; Potency, µM (highest dose often 37.9 µM), actives largely listed as inhibitors; calls by dose curve; tested in HEK293 cells; further: nearly all actives have a fitted effect of over 50% in size
# Shiga inhibitor – A qHTS for Small Molecule Inhibitors of Shiga Toxin. Vero cells, Shiga toxin protein synthesis inhibition reporter. inhibition, % at 38.7 µM. 9.2% of 290,000 active. AID 2315, 2010; in the data active means inhibition mostly above about 28%, no sharp cut-off; inactive means mostly below about 43%
# Marburg entry inh – qHTS for inhibitors of binding or entry into cells for Marburg Virus; Marburg virus pseudotyped entry inhibition, cell reporter; 1.8% of 300,000 active; AID 540276, 2011; Potency, µM (titrated, usually from 37.8 µM), hits mostly inhibitors; calls by dose curve; tested in HEK293 cells
# Vaccinia mCherry – qHTS for Stage-Specific Inhibitors of Vaccinia Orthopoxvirus: mCherry Reporter Primary qHTS; Potency, µM (doses to about 36.5 µM), most hits filed as inhibitors; AID 720579, 2013; Vaccinia virus mCherry reporter infection, fluorescence; 0.63% of 310,000 active; calls by dose curve; tested in A549 cells; further: nearly all actives have a fitted effect of over 35% in size
# CHX counter – Cycloheximide Counterscreen for Small Molecule Inhibitors of Shiga Toxin | 12% of 300,000 active | cell reporter, cycloheximide protein synthesis inhibition counterscreen | max response, % | AID 2314, 2010; in the data active means max response mostly above about 13%, no sharp cut-off; inactive means mostly below about 14%; further: read at 38.3 µM for the half of the compounds with a filed dose
# Hits are given with their value; 0 = inactive; ? = inconclusive; - = not tested or not shown; + = active, no number. The entries come from a sample that favours hits as a whole.
SMILES,Vaccinia Venus,LASV entry inh,Shiga inhibitor,Marburg entry inh,Vaccinia mCherry,CHX counter
O=C(O)c1ccccc1C(=O)NCC(O)COc1ccc(Cl)cc1 (centres undefined),0,0,55,0,0,38
c1ccc2sc(N3CN(CCN4CCOCC4)CN(c4nc5ccccc5s4)C3)nc2c1,-,?,0,0,-,0
Cc1cccc(N2CCN(S(=O)(=O)c3ccc(F)c(C(=O)Nc4ccc(C(C)C)cc4)c3)CC2)c1C,0,0,-,-,0,-
CCC(=O)N1c2ccccc2CC1C(=O)NCc1ccc(N(C)C)cc1 (centres undefined),0,0,-,-,0,-
CCC(C)(C)NC(=O)C1CCC(CNS(=O)(=O)c2ccc3c(c2)CC(C)N3C(C)=O)CC1 (centres undefined),0,0,-,-,0,-
CC(=O)c1ccc(NC(=O)c2ccc(C)c(Br)c2)cc1,0,?,73.5,?,0,59.8
Cc1ccc(C(=O)NC(=S)Nc2ccc(S(=O)(=O)N3CCN(C)CC3)cc2)cc1,0,0,0,?,0,26
Cc1ccccc1NC(=O)Cn1c(=O)n(Cc2ccc3c(c2)OCO3)c(=O)c2ccccc21,0,0,-,0,0,-
Cc1nn(-c2ccccc2)c(N)c1-c1ccccc1,0,?,64.2,?,?,38.3
COc1ccc(NC2=NC(=S)N(c3ccccc3C)C23CCCCC3)cc1,-,0,0,0,-,0
Cc1cccc2c(/C=C/c3ccc(N(C)C)cc3)ccnc12,0,-,-,-,0,-
CCN(C(=O)COC(=O)c1ccccc1O)c1nc2ccccc2s1,0,0,-,0,0,-
O=C(c1ccc(-n2cccc2)cc1)N1CCCCC1,0,0,0,0,0,26
CC1(C)Cc2c(sc(NC(=O)c3ccco3)c2C#N)CO1,-,0,0,0,-,28
O=C(c1cc2cc(Br)ccc2o1)N1CCOCC1,0,0,50,0,0,19
CCc1cc(=O)oc2cc(OCc3ccc(C(=O)O)o3)ccc12,0,-,0,-,0,15
COC(=O)[C@@H]1[C@H](CCc2ccccc2)NC(=O)N(Cc2ccccc2)[C@H]1C,-,?,-,0,-,-
O=C(N/N=C/c1ccc(OC(=O)c2ccc(Br)cc2)cc1)c1ccncc1,0,0,0,0,0,0
Cc1snc2sc(C(=O)c3ccc(F)cc3)c(N)c12,0,0,77,0,0,26
NCCNCCN,-,-,91,-,-,43
O=C(/C=C/Nc1ccccc1F)c1cccs1,0,1.41µM,29.8,6.31µM,0,44.8
COc1cc(/C=C(/C#N)c2nc3ccccc3[nH]2)ccc1OC(=O)c1ccco1,0,0,82,0,0,28
COc1ccc(CNC(=O)Cn2c(=O)oc3cc(S(=O)(=O)N4CCC(C)CC4)ccc32)cc1,0,?,-,7.08µM,0,-
O=C(N=c1nc2ccccn2s1)c1ccccc1,0,0,152,?,0,41
Cc1cc(N)n2ncc(-c3ccc(Cl)cc3)c2n1,-,0,48.6,?,-,21.9
SMILES,Vaccinia Venus,LASV entry inh,Shiga inhibitor,Marburg entry inh,Vaccinia mCherry,CHX counter
CC(=O)Cc1cc(O)c2ccccc2c1OC(=O)c1ccc(Br)cc1,-,-,0,-,-,0
COc1cccc(N2CCN(C(=O)CCS(=O)(=O)c3ccc4c(c3)CC(=O)N4C)CC2)c1,0,0,-,-,0,-
Cc1ccc(-c2csc(=Nc3ccccc3)n2Cc2ccc3c(c2)OCO3)cc1,0,0,-,?,0,-
NNC(=O)C1=NN=C(C23CC4CC(CC(C4)C2)C3)C1,-,-,-,0,-,-
CC1CCN(C(=S)NC(=O)c2ccco2)CC1,0,?,0,0,0,33.1
CCC(C)c1ccc(NC(=O)c2ccco2)cc1 (centres undefined),-,-,0,-,-,26
NC(=S)c1ccc[n+]([O-])c1,?,0,-,0,?,-
COc1ccc(C(=O)CC(=O)C(=O)Nc2cccc([N+](=O)[O-])c2C)cc1,0,?,0,0,0,0
Cc1c(C(=O)NCCCN2CCOCC2)oc2c1C1(CCC2)SCCS1,0,0,+,0,0,0
CN(Cc1ccccc1)c1oc(COc2ccccc2F)nc1C#N,0,-,89,-,0,0
Cc1ccc(-c2csc3nnc(SCC(=O)Nc4nsc(-c5ccccc5)n4)n23)cc1,0,0,0,0,0,0
Cc1ccc(C(=O)NNC(=O)c2csc(N3CCOCC3)n2)s1,0,0,-,0,0,-
CC(C)N(c1ccccc1)c1ccc(NC(=O)[C@@H]2O[C@H](CO)[C@H](O)[C@H](O)[C@H]2O)cc1,0,-,-,-,0,-
CCCOc1ccc(C(=O)NNC(=S)NC(=O)c2ccccc2)cc1,?,-,0,-,?,0
O=C(O)c1ccc(NC(=O)c2cn(-c3ccccc3)nc2-c2ccccc2)cc1,0,0,55.6,0,0,21.1
Cc1cc(C(=O)Nc2nc3c(s2)CCCC3)no1,-,?,0,?,-,17
CC(C)Cc1nnc(NC(=O)C23CC4CC(CC(C4)C2)C3)s1,-,-,0,-,-,0
CSc1ccccc1NC(=O)CN(C)C(=O)c1c(C)nn(Cc2ccccc2)c1C,0,0,-,0,0,-
O=C(CCOc1ccccc1)Nc1ccccc1,0,0,0,?,-,27
C[C@@H](NCCCc1cccc(C(F)(F)F)c1)c1cccc2ccccc12,?,-,-,-,0,-
CCc1ccccc1Nc1nc(N)nc(COC(=O)c2cccn2C)n1,-,?,0,8.2µM,-,30.5
CCOC(=O)N1CCN(C(=O)c2ccc3c(c2)N(C)C(=O)/C(=C\c2ccc(OCC)c(OC)c2)S3)CC1,?,5µM,0,11µM,?,0
Clc1ccccc1C1=CC(c2ccco2)n2nnnc2N1 (centres undefined),0,0,0,0,?,0
CCN1CCc2c(sc(NC(=S)NC(=O)c3ccccc3)c2C#N)C1,0,?,0,0,0,0
CCOc1ccc(-c2csc(NNC3=NCCCCC3)n2)cc1,0,0,0,?,0,16
SMILES,Vaccinia Venus,LASV entry inh,Shiga inhibitor,Marburg entry inh,Vaccinia mCherry,CHX counter
O=C(c1ccc2c(Cl)c3c(nc2c1)CCCC3)N1CCN(c2ccccc2)CC1,0,0,-,0,0,-
COc1ccc(CCNC(=O)Cn2c([N+](=O)[O-])cnc2C)cc1OC,0,0,0,0,0,0
COc1ncccc1-c1nnn(-c2ccccc2)n1,0,-,54.6,-,0,42.6
CC(=O)c1ccc(N2CCN(c3ncnc4onc(C)c34)CC2)cc1,0,0,-,-,0,-
O=C1c2ccccc2C(=O)N1CN(C(=O)c1ccccc1[N+](=O)[O-])c1ccc(F)cc1,0,?,0,?,0,0
CCc1cccc(NC(=O)c2cc(S(=O)(=O)N3CCCCCC3)cn2C)c1,0,0,-,-,0,-
